5 molecules from PubChem BioAssay AID593 (National Center for Advancing Translational Sciences (NCATS), 2007) can be followed below.

The campaign covered roughly 59,000 compounds. About 540 (0.92%) were called active. Not shown: some 33% with an inconclusive outcome. Rule as the data show it: active = max fluorescein-equivalent concentration above about 10 nM; inconclusive = between about 1.1 nM and that limit; inactive = weaker than that. The entries come from a sample that favours actives as a whole.

This assay can be described thus: qHTS Assay for Spectroscopic Profiling in Fluorescein Spectral Region. As to conditions: Compound autofluorescence, 480/540 nm; max fluorescein-equivalent concentration: active compounds read high; outcome: fluorescein-equivalent. From the text:
NIH Molecular Libraries Screening Centers Network [MLSCN]
NIH Chemical Genomics Center [NCGC]
Occasionally, the artifactual effect may originate from the compound's own spectral or other biophysical properties which generally tend to track its assay concentration. Pre-screening/profiling the library with respect to the compounds' spectral properties should help one exclude false positives early on. While the most informative fluorescent profiling data set is obtained by performing a full excitation and emission scan of each well by using a monochromator-based plate reader, such an approach is practical only on a very limited scale as scanning each well requires long time. An alternative approach, applied here, is to perform plate reader scans using selected excitation and emission wavelength pairs to generate a multidimensional relational database that correlates compound concentration and the respective relative fluorescence intensity at a given wavelength set. A standard curve of fluorescein present on each plate as six-point concentration series, was used to compute a normalized fluorescence response, termed dye-equivalent concentration, for each compound at each concentration.
NCGC Assay Protocol Summary:
100 mM Tris buffer, pH 8.0
The wells in columns 1 through 4 of a Kalypsys polypropylene 1536-well compound plate were filled with standard solutions of fluorophore corresponding to the spectral region of interest. Solutions of Fluorescein were placed in the following wells: Q1, R1: 3 mM, Q2, R2: 300 uM, Q3, R3: 30 uM, Q4, R4: zero (DMSO), S1, T1: 3 uM, S2, T2: 900 nM, S3, T3: 300 nM, S4, T4: zero (DMSO).
Six uL of buffer were dispensed to 1536-well Greiner black plates. Compounds and dye standards (23 nL) were transferred via Kalypsys PinTool. The plates were incubated for 15 min at room temperature, and then read on ViewLux (Perkin-Elmer) High-throughput CCD imager using 480 nm and 540 nm excitation and emission filter set.
Keywords: NIH Roadmap, MLSCN, MLI, MLSMR, qHTS, NCGC, Fluorescein, Fluorescent Profiling.
In general terms: Quantitative high-throughput screening tests each substance at several concentrations.
Turning to `CN1C2C=C(N(C(=O)c3ccc(Cl)cc3)c3ccccc3)CC1CC2` (stereo not given), the max fluorescein-equivalent concentration was 10 nM (active). The value for `CCN1C[C@@]2(COC)CC[C@H](OC)[C@]34[C@@H]1[C@]1(OCO[C@@]15C[C@@H](OC)C1C[C@H]3[C@H]5[C@@H]1OC)[C@H](O)[C@@H]24` was “inactive”; that for `COc1ccc(-c2nc(CS(=O)CC(=O)N3CCC4(CC3)OCCO4)c(C)o2)cc1` (stereo not given) was “inactive”.

For the molecule `CC(C)CCC1(CCN)C(=O)NC(=O)NC1=O`, the max fluorescein-equivalent concentration result is “inactive”. The value for `CCC(=NCc1ccco1)c1c(O)n(Cc2ccccc2)c(=O)[nH]c1=O` was “inactive”.
